Assay results published in article PMC4336329 (PLoS ONE, 2015).
Hit rate of the full screen: of about 310,000 compounds, about 14,000 (4.5%) showed an effect of 50% or more. The effect is printed as a negative number. For the sample, strong results were picked, then their nearest neighbours and some compounds at random.

Biological target: human ether-à-go-go-related gene (hERG) potassium channel (human, UniProt Q12809)
Experiment: primary screen, population patch clamp on CHO cells stably expressing hERG; higher = less effect of the substance
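Note: peak tail current of the secondary pulse compared with the same well before compound.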

human ether-à-go-go-related gene (hERG) potassium channel, sequence (Q12809 whole entry, looked up): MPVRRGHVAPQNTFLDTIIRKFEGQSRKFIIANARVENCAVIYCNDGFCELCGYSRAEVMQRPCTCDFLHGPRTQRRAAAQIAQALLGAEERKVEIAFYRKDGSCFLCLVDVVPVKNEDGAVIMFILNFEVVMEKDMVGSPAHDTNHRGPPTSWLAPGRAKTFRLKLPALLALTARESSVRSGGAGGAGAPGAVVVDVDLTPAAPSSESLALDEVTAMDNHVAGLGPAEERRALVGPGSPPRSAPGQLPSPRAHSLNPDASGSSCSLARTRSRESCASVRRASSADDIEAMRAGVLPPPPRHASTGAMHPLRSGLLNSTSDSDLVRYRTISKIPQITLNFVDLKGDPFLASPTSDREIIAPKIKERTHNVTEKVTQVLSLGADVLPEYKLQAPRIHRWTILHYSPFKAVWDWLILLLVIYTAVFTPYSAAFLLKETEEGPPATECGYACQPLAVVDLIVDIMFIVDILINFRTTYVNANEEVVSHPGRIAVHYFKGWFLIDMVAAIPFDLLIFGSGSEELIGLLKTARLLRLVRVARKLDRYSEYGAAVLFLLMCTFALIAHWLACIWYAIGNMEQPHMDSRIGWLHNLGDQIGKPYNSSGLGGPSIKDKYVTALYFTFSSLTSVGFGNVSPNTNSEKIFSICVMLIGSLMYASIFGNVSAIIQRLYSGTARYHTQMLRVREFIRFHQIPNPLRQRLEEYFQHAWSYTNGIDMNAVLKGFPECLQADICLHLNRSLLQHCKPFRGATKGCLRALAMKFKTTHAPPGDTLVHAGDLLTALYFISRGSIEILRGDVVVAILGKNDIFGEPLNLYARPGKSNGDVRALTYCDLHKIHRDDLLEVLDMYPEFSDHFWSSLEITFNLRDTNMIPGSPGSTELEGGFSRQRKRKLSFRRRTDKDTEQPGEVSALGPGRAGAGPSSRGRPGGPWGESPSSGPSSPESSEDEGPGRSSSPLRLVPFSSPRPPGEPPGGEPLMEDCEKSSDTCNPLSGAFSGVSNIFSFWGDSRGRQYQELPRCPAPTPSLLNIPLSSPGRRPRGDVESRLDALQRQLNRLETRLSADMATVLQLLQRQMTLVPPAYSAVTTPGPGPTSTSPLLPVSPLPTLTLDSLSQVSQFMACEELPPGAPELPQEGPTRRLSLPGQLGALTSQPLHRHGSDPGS

| Structure (SMILES) | hERG current change (%, negative = inhibition) at 10uM |
| --- | --- |
| O=C(/C=C/c1ccccc1)Nc1cccnc1 | -26% |
| CC(C)C(=O)Nc1cccc(NC(=S)NC(=O)c2ccccc2Cl)c1 | -9.02% |
| COC(=O)c1ccc(-c2nc(CN3CCCN(C(=O)c4ccco4)CC3)c(C)o2)cc1 | -41.4% |
| Cc1ccc(CNC(=O)c2ccc(CS(=O)Cc3cccc(Cl)c3)o2)cc1 (stereo not drawn) | -21.5% |
| CCOc1ccc2nc(NC3=NC(C)(C)C=C(C)N3)nc(C)c2c1 | -47.8% |
| Cc1cc(N2CCOCC2)n2cc(-c3ccc(F)cc3)nc2n1 | -69% |
| CC(C)C1CCN(C(=O)C2CCC(=O)N(CCc3ccc(Cl)cc3)C2)CC1 (stereo not drawn) | -52.6% |
| Cc1ccc(-n2cc(CNC(C)Cn3cncn3)c(-c3ccc(F)cc3)n2)cc1 (stereo not drawn) | -60.7% |
| Cc1ccc(S(=O)(=O)N(CC(O)CN2C(=O)NC(C)(C)C2=O)c2ccccc2)cc1 (stereo not drawn) | -37.7% |
| OCc1cn(-c2ccccc2)nc1-c1ccc2c(c1)OCCO2 | 5.83% |
| Cc1cc([N+](=O)[O-])ccc1NC(=O)CN1CCN(Cc2ccccc2)CC1 | -73.9% |
| CN(C)C(=O)c1nc2ccc(Cl)cn2c1CN1CCCC(OCc2cccnc2)C1 (stereo not drawn) | -57.9% |
| Cc1ccc(-c2nc3ccccc3c(=O)n2CCCn2ccnc2)cc1 | -57.7% |
| CCOc1ccc2nc(NC(=O)CN3CCC(n4nnc5cc(F)ccc54)CC3)sc2c1 | -40.1% |
| COc1cccc(NC(=O)N2CCC(n3nnc4ccccc43)CC2)c1 | -18.8% |
| NC(=O)Cn1cc(C(=O)COc2ccccc2)c2ccccc21 | -3.45% |
| O=C(CNC(=O)C1COc2ccccc2O1)N/N=C\c1ccc(Cl)cc1 (stereo not drawn) | -69.4% |
| CCOC(=O)CCc1c(C)nc2cc(-c3ccc(Cl)cc3)[nH]n2c1=O | -7.09% |
| Cc1nn(C(=O)CCC(=O)NCc2ccccc2Cl)c2ccccc12 | 15.2% |
| O=C(CN(C(=O)C1CSC(=O)C1)c1cccc(F)c1)NCc1ccc2c(c1)OCO2 (stereo not drawn) | -14.7% |
| Cc1nnc(NC(=O)CSc2ccc(-c3ccccn3)nn2)s1 | 12.1% |
| CCOC(=O)N1CCN(c2nnc(-c3ccc(C)cc3)c3ccccc23)CC1 | -70.1% |
| CCN(Cc1ccccc1)C(=O)c1c(-c2ccccc2Cl)noc1C | -9.34% |
| CCCCN(C)CCN1C(=O)C2C(C(=O)Nc3ccc(OC)cc3)C3C=CC2(O3)C1C(=O)NC1CCCCC1 (stereo not drawn) | -8.93% |

| Structure (SMILES) | hERG current change (%, negative = inhibition) at 10uM |
| --- | --- |
| CCN(Cc1ccccc1)S(=O)(=O)c1ccc(C(=O)N(CCCN(C)C)c2nc3ccc(F)cc3s2)cc1.Cl | -12.6% |
| CCOC(=O)c1oc2ccccc2c1CN1CC(C)OC(C)C1 (stereo not drawn) | -0.576% |
| CS(=O)(=O)N1CCN(CCN2C(=O)c3cccc4cccc(c34)C2=O)CC1 | 7.17% |
| CC(C)(C)c1ccc(S(=O)(=O)NCc2ccc(C(=O)NCC3CCCO3)cc2)cc1 (stereo not drawn) | 13.8% |
| COc1ccc(CN2CCSCC2)c(OC)c1C | 13.5% |
| COC(=O)c1ccc(OCC(O)CN2CCN(CC(O)COc3ccc(C(=O)OC)cc3)CC2)cc1 (stereo not drawn) | -72.9% |
| O=C(CS(=O)(=O)c1cn(CC(=O)N2CCOCC2)c2ccccc12)Nc1ccccc1 | 8.09% |
| COc1ccc(CN(C)C(=O)Cc2ccc(OC)c(S(=O)(=O)N3CCOCC3)c2)cc1 | -20.4% |
| O=C1CN(CC(=O)Nc2ccc(SC(F)F)cc2)CCN1 | -32.6% |
| Cc1ccc2c(c1)nnn2C1CCN(CC(=O)N(c2ccccc2)c2ccccc2)CC1 | 11.4% |
| COc1cccc(-c2csc(/C(C#N)=C/Nc3cc4oc5ccccc5c4cc3OC)n2)c1 | 12.8% |
| Cc1ccc2nc3c(cc(C(=O)NC4CCCCC4)c(=N)n3C3CCCCC3)c(=O)n2c1 | -74.7% |
| O=C(CCN=C1NS(=O)(=O)c2ccccc21)OCC(=O)c1ccc(F)cc1 | -3.17% |
| Cc1cccc(OCC(=O)Nc2ccccc2N2CCCCC2)c1 | 2.17% |
| CCOc1ccccc1NC(=O)c1cnc(NS(=O)(=O)c2ccccc2)nc1 | 17.8% |
| CC1CCCN(CCCNC(=O)C2CCCN(c3ncnc4c3nc3n4CCCCC3)C2)C1 (stereo not drawn) | -4.72% |
| COc1ccc(OC)c(CNc2nc3ccccc3n2CCN2CCCCC2)c1 | -72.4% |
| COc1ccc2c(CC(=O)NCCN3C(=O)S/C(=C\c4cccnc4)C3=O)coc2c1 | -9.62% |
| COc1cccc(NC(=O)CN(C)C(=O)c2cc(S(=O)(=O)NCc3ccccc3)ccc2C)c1 | -71.1% |
| COc1ccc(C(=O)NCc2ncccc2C)cc1OC1CCN(C(C)=O)CC1 | 9.32% |
| Cc1ccc(S(=O)(=O)N(CC(=O)NCC2CCCO2)Cc2cccc(C)c2)cc1 (stereo not drawn) | -60.5% |
| Cn1nnc2cc(C(=O)Nc3ccc(Cl)cc3)ccc21 | -3.78% |
| Cn1cc(C(c2ccccn2)c2cn(C)c3ccccc23)c2ccccc21 | 8.3% |
| COc1ccc(/C=N/N=C2\SC(CC(=O)O)C(=O)N2c2ccccc2)c(OC)c1 (stereo not drawn) | 4.13% |

| Structure (SMILES) | hERG current change (%, negative = inhibition) at 10uM |
| --- | --- |
| Cc1cc(C)c2c(c1)/C(=N/NS(=O)(=O)c1ccccc1)CCC2 | 7.48% |
| O=C(CS(=O)(=O)c1c[nH]c2ccccc12)NC1CCCCC1 | -8.19% |
| CCCCCn1nc(C)c(/C=N\NC(=O)c2cc(C)oc2C)c1C | -65.5% |
| O=C(NCC(=O)N1CCC(Cc2ccccc2)CC1)c1ccc(Cl)cc1 | -23.3% |
| Cn1nc(C(=O)NCc2ccc(F)cc2)c2c1-c1ccccc1S(=O)(=O)C2 | -44.9% |
| COC(=O)C1=CO[C@@H](O[C@@H]2O[C@H](CO)[C@@H](O)[C@H](O)[C@H]2O)[C@H]2[C@@H]1C(=O)C[C@@H]2C | 23.3% |
| COc1ccccc1C(=O)C1CCCN(C(=O)Nc2ccccc2F)C1 (stereo not drawn) | 37.3% |
| CCCN1CCC(N2CCN(c3cccc(C(F)(F)F)c3)CC2)CC1 | -75.3% |
| CCC(=O)NC(c1ccc(OC)cc1)c1c(O)ccc2ccccc12 (stereo not drawn) | 3.82% |
| CC(C)CCNC(=O)/C=C/c1ccc(Br)cc1 | 0.187% |
| Cc1nonc1OCCCNc1ccc([N+](=O)[O-])cc1Cl | 9.59% |
| CC(=O)Nc1ccc(S(=O)(=O)N2CCN(CCCOc3ccccc3Cl)CC2)cc1 | -49.6% |
| COc1cc(/C=C/C(=O)O)ccc1OS(=O)(=O)c1c(C)cc(C)cc1C | -43.2% |
| CCn1c(O)c(/C(C)=N/N2CCCCC2c2cccnc2)c(=O)[nH]c1=S (stereo not drawn) | -55.2% |
| Cc1cccn2c(=O)c3cc(C(=O)NC4CCCC4)n(C)c3nc12 | 1.13% |
| Cc1cc(N2CCCCC2)nc2ccccc12 | -9.74% |
| COc1ccc2[nH]c(C(=O)N3CCC(n4nccc4NC(=O)C4CC4)CC3)c(C)c2c1 | -30.4% |
| C#CCNC(=O)C1=C[C@@H](c2cn(C(C)=O)c3ccccc23)C[C@@H](OCCCCO)O1 | -40.1% |
| COc1ccc(-c2nc3ccccn3c2NCc2ccc3c(c2)OCO3)cc1 | -82.4% |
| COc1cccc(C2C(=O)c3ccccc3C2=O)c1 | 16.9% |
| COc1ccc(-c2c[n+]3c(n2-c2ccccc2)SCC3)cc1OC.[Br-] | 4.92% |
| CCCCOCCCn1c(N)c(C(=O)OCCOC)c2nc3ccccc3nc21 | -32.9% |
| COc1ccc(/C=C(/NC(=O)c2ccccc2)c2nc3ccccc3[nH]2)cc1OC | -12.5% |
| CN(C(=O)c1nn(C)c2c1CSc1ccccc1-2)c1ccccc1Cl | 3.14% |

| Structure (SMILES) | hERG current change (%, negative = inhibition) at 10uM |
| --- | --- |
| CCOC(=O)c1ccc(NC(=O)c2nc[nH]c2C(=O)NCC(=O)OC(C)(C)C)cc1 | 19.5% |
| Cc1ccc(S(=O)(=O)N(C)C)cc1NC(=O)COC(=O)C1CCCC1 | 3.16% |
| O=C(NN1CCOCC1)c1cc(-c2ccccc2)nc2ccccc12 | -8.03% |
| COc1ccc(NC(=S)N2CCN(C(=O)c3ccco3)CC2)cc1OC | 14.6% |
| CCc1cccc(OCC2Cn3c(nc4c3c(=O)n(C)c(=O)n4C)O2)c1 (stereo not drawn) | 3.18% |
| CC(NC(=O)Cc1ccccc1)c1nc2ccccc2[nH]1 (stereo not drawn) | 5.94% |
| O=C(CCC(=O)N1CCN(c2ccc(O)cc2)CC1)c1cccs1 | -3.11% |
| COc1ccc(C(=O)Nc2c(N)nc(SCC(=O)N3CCCCCC3)[nH]c2=O)cc1OC | 0.918% |
| O=C(CSc1ccc(Cl)cc1)NNC(=O)c1cccnc1 | -21% |
| CCOc1ccccc1-c1nc(CN2CCCN(C(=O)c3ccco3)CC2)c(C)o1 | 9.83% |
| COc1ccc2[nH]cc(C(O)CN3CCC(C(N)=O)CC3)c2c1 (stereo not drawn) | 12% |
| Cc1oc2cc(OCc3cnn(-c4ccccc4)c3)ccc2c(=O)c1Oc1ccccc1F | -11.2% |
| COc1ccc(NC(=O)/C(C#N)=C\c2cc(C)n(-c3ccc4c(c3)OCO4)c2C)cc1 | 3.77% |
| Cc1[nH]c2ccccc2c1SCCN | 2.5% |
| COc1ccc(CNC(=O)CSc2n[nH]c(N)n2)cc1 | 20.1% |
| COCCCN1CN(S(=O)(=O)c2ccc(Cl)cc2)c2nc3ccccc3nc21 | -32.7% |
| CCN(CC)c1nc(-c2ccccc2)nc2ccccc12.Cl | -32.5% |
| COc1cc(CC(=O)NNC(=O)c2cc(C)oc2C)cc(OC)c1OC | 24.1% |
| Cl.NCCCNc1ccc([N+](=O)[O-])cc1C(F)(F)F | -15% |
| Nc1ccc(-c2ccc(N)c(C(=O)O)c2)cc1C(=O)O | 7.74% |
| CCOc1ccc2[nH]c3c(NCCOC)ncnc3c2c1 | -9.5% |
